Source: PubChem BioAssay (NCATS)
A number with no mark means an inactive call. Results filed as inconclusive are left out. Entries that show only a call come without a potency. Calls of active or inactive are those of the source. Unless noted, the call rests on the fitted dose curve; in most records, active means well fitted curve in the direction sought with a large enough effect; inconclusive means small, poorly fitted or top-dose-only effect, or another doubt; inactive means no such curve, though single readings can be large; an effect the other way counts as inactive or inconclusive.

Columns and labels:
[1] = target: Rap guanine nucleotide exchange factor 3 (Homo sapiens) (UniProt O95398); test: Confirmatory qHTS for antagonist of cAMP-regulated guanine nucleotide exchange factor 3 (EPAC1) (AID 1645880); details: EPAC1 Rap1B-BODIPY-GDP exchange, fluorescence; activity, negative = inhibition: at 115 µM (top of the series); further: nearly all actives have a fitted effect of over 55% in size; further: potency means the concentration at half of the fitted maximal effect
Sequence of Rap guanine nucleotide exchange factor 3 (Homo sapiens) (O95398 whole entry, looked up): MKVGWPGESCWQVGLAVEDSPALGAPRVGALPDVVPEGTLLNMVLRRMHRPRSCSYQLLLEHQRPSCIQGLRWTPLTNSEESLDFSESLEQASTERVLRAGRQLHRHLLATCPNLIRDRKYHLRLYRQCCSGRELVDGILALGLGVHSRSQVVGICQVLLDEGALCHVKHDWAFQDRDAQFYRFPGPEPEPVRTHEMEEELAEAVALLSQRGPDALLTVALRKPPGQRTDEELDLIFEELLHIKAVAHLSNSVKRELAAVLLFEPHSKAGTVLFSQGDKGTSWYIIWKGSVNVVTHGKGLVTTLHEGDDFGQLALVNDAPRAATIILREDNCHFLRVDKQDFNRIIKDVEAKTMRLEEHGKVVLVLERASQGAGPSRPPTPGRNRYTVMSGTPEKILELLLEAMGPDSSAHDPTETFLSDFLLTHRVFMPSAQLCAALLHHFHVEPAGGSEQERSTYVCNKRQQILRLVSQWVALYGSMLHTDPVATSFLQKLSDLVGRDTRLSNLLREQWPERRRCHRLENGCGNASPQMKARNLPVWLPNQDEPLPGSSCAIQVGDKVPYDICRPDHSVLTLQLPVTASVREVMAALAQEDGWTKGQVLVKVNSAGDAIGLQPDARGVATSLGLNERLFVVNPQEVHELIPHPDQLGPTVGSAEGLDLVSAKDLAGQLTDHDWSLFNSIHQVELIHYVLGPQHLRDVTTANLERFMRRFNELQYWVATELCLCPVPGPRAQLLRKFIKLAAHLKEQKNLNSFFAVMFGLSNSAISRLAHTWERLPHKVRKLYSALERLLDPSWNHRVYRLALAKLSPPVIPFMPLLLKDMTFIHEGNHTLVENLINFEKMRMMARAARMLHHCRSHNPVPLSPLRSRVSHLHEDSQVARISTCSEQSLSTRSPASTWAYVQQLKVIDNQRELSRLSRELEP
Procedure, shortened: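 Nucleotide exchange uses 100 nM EPAC1, 250 nM RAP1B-BODIPY-GDP and 50 uM GDP, with compounds in a concentration-titration series. After 5 min at room temperature, fluorescence (480 nm ex/540 nm em) is read every 5 min for 30 min. Data are normalized to control ATA and DMSO.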

[2] = target: Rap guanine nucleotide exchange factor 3 (Homo sapiens) (UniProt O95398); test: Confirmatory qHTS for agonist of cAMP-regulated guanine nucleotide exchange factor 3 (EPAC1) (AID 1645881); further: nearly all actives have a fitted effect of over 75% in size; further: potency means the concentration at half of the fitted maximal effect;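 on activation: EPAC1 catalysed release of BODIPY-GDP from Rap1B seen as fluorescence loss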
[3] = target: Rap guanine nucleotide exchange factor 3 (Homo sapiens) (UniProt O95398); test: Counterscreen qHTS for agonist of cAMP-regulated guanine nucleotide exchange factor 3 (EPAC1) (AID 1645889); further: nearly all actives have a fitted effect of over 40% in size; further: potency means the concentration at half of the fitted maximal effect
Procedure, shortened: (§1)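 Rap1B–BODIPY-GDP (250 nM) with 50 uM GDP; compounds pin-transferred to 9.74 nM–152 uM final (activator) or from 7.32 nM upwards (inhibitor). Fluorescence Ex/Em 480/540 nm read at 5 and 30 min, then after adding cAMP or buffer, at room temperature.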

[4] = target: Rap guanine nucleotide exchange factor 4 (Homo sapiens) (UniProt Q8WZA2); test: Confirmatory qHTS for agonist of cAMP-regulated guanine nucleotide exchange factor 4 (EPAC2) (AID 1645884);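 further: nucleotide exchange releases bodipy-GDP from Rap1 and this lowers its fluorescence; nearly all actives have a fitted effect of over 65% in size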; further: potency means the concentration at half of the fitted maximal effect
Sequence of Rap guanine nucleotide exchange factor 4 (Homo sapiens) (Q8WZA2 whole entry, looked up): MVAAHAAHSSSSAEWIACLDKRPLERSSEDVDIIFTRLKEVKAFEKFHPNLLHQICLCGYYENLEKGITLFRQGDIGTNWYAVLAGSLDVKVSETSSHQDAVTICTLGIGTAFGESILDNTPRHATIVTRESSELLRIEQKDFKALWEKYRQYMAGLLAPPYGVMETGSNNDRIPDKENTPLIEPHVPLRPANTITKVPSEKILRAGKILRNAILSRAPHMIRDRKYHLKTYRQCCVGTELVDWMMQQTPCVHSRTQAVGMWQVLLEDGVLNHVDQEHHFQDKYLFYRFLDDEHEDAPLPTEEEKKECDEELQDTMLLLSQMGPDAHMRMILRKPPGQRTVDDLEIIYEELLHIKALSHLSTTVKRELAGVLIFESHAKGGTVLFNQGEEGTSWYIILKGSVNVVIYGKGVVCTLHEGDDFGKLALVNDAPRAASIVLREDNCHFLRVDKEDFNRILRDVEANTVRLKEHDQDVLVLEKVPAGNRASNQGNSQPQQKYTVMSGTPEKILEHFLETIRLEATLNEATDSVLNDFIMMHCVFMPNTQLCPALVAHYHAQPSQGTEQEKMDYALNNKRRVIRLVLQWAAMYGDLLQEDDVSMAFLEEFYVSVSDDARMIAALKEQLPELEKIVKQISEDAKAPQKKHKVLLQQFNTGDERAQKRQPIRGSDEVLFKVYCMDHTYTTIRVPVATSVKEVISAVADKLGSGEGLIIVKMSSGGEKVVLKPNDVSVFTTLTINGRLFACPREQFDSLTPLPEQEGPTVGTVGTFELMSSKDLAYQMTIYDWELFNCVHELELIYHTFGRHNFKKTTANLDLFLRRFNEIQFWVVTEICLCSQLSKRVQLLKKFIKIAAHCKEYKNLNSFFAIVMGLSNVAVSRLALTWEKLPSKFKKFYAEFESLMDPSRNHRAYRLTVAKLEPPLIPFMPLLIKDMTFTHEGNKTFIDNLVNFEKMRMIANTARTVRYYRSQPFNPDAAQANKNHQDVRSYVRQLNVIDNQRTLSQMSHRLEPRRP

[5] = target: Rap guanine nucleotide exchange factor 4 (Homo sapiens) (UniProt Q8WZA2); test: Confirmatory qHTS for antagonist of cAMP-regulated guanine nucleotide exchange factor 4 (EPAC2) (AID 1645885); further: nearly all actives have a fitted effect of over 25% in size; further: potency means the concentration at half of the fitted maximal effect
[6] = target: Rap guanine nucleotide exchange factor 3 (Homo sapiens) (UniProt O95398); test: Counterscreen qHTS for antagonist of cAMP-regulated guanine nucleotide exchange factor 3 (EPAC1) (AID 1645888);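 further: fluorescence loss as bound BODIPY-GDP is released from Rap1B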
Procedure, shortened: as §1

[7] = target: Cytochrome P450 1A2 (Homo sapiens) (UniProt P05177); test: p450-cyp1a2 (AID 410; calls by dose curve; further: potency means the concentration at half of the fitted maximal effect)
Sequence of Cytochrome P450 1A2 (Homo sapiens) (P05177 whole entry, looked up): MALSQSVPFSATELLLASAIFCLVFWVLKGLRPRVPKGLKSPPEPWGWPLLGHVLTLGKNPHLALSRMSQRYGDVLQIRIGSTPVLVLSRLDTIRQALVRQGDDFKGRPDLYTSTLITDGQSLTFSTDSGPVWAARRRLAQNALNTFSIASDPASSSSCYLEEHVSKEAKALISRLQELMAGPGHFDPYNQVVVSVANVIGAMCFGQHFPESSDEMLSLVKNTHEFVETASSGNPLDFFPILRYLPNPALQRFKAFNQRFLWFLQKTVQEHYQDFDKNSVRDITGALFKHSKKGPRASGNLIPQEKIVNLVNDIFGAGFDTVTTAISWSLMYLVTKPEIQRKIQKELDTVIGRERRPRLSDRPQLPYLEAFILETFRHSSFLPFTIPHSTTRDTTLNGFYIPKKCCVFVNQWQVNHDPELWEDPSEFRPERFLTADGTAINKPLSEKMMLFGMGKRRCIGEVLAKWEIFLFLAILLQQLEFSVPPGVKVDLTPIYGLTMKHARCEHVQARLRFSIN
Procedure, shortened: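 Luminescent readout of luciferin formed from Luciferin-ME by human CYP1A2; data normalized against complete inhibition by 57 uM furafylline. Enzyme 20nM, substrate 100uM at Km, 100mM KPO4 buffer, 60 min reaction at room temperature.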

[8] = target: Glucocorticoid receptor (Homo sapiens) (UniProt P04150); test: GR-GFP Redistribution (AID 450;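 active means compounds whose dose series gives a full or clear partial fitted curve of increased nuclear translocation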; further: potency means the concentration at half of the fitted maximal effect); details: U2OS GR-GFP nuclear translocation, laser cytometry, 2 h
Sequence of Glucocorticoid receptor (Homo sapiens) (P04150 whole entry, looked up, the tested form may be a part): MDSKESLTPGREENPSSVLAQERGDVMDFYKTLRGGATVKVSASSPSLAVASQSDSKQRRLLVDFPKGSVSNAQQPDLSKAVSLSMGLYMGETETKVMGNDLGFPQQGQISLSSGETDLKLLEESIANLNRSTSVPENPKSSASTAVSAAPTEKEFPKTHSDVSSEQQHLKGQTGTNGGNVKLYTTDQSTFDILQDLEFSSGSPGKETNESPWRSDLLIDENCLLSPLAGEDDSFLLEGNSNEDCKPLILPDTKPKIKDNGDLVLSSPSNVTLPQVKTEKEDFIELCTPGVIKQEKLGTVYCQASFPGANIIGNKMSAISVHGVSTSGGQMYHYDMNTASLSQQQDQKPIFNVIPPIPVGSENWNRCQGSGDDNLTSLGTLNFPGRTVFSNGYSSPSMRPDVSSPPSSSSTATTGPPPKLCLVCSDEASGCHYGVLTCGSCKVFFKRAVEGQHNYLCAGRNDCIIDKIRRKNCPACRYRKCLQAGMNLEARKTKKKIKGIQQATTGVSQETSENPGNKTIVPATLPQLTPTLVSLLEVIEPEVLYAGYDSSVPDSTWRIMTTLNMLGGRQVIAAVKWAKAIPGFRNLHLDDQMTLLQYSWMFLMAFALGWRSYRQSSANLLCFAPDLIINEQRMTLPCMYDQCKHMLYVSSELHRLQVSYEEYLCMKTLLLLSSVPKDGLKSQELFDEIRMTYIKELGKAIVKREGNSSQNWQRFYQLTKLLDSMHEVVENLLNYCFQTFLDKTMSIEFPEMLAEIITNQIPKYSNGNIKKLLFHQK

[9] = target: Glucocorticoid receptor (Homo sapiens) (UniProt P04150); test: GR-EFC Redistribution (AID 451; calls by dose curve; further: potency means the concentration at half of the fitted maximal effect); details: CHO-K1 GR-EFC translocation, beta-gal luminescence, 2 h
Procedure, shortened: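 CHO-K1 cells expressing nuclear EA and GR-ED fragments of b-gal; compounds titrated up to 46 uM final, 2 h at 37 C. GR nuclear translocation read as complemented b-gal luminescence after 1 h RT detection.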

[10] = target: Mitogen-activated protein kinase 10 (Mus musculus) (UniProt Q61831); test: JNK3 AlphaScreen Assay (AID 530; active means well fitted curve in either direction with a large enough effect, not every such curve was filed as active;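 further: kinase came from lysate of stimulated human HepG2 cells; potency means the concentration at half of the fitted maximal effect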)
Procedure, shortened: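 Pre-activated (IL-1β/TNFα) JNK3 in HepG2 lysates phosphorylates biotin-GST-cJun(1-79), 10 uM ATP; anti-phospho-cJun(Ser73) AlphaScreen read at room temperature, pH 7.6 Tris buffer. Compounds pre-incubated 15 min as titrations.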

[11] = target: Cytochrome P450 2C9 (Homo sapiens) (UniProt P11712); test: qHTS Assay for Inhibitors and Substrates of Cytochrome P450 2C9 (AID 883); further: potency means the concentration at half of the fitted maximal effect; nearly all actives have a fitted effect of over 60% in size
Procedure, shortened: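 Signal: luciferase luminescence reporting luciferin produced by CYP2C9. Conditions: 10nM enzyme, Luciferin-H 100uM at KM, 25mM KPO4, 37C, 60 min NADPH-driven reaction. Reference: 57uM sulphaphenazole as 100% inhibition.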

[12] = target: Cytochrome P450 3A4 (Homo sapiens) (UniProt P08684); test: qHTS Assay for Inhibitors and Substrates of Cytochrome P450 3A4 (AID 884); further: potency means the concentration at half of the fitted maximal effect; nearly all actives have a fitted effect of over 50% in size
Sequence of Cytochrome P450 3A4 (Homo sapiens) (P08684 whole entry, looked up): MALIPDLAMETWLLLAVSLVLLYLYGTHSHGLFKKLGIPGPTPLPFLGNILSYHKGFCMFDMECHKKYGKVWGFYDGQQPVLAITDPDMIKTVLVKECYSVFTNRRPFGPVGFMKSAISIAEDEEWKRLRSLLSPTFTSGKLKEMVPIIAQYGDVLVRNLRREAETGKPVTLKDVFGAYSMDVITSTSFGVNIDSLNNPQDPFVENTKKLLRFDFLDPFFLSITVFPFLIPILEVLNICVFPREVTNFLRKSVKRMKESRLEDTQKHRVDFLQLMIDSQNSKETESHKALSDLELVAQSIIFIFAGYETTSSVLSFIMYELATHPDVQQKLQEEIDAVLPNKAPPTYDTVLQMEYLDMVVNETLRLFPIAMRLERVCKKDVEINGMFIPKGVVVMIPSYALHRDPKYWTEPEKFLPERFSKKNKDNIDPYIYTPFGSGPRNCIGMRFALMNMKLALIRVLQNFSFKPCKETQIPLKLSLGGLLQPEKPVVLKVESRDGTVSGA
Procedure, shortened: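 20 nM human CYP3A4 with 25 uM Luciferin-PPXE (at KM) in 200 mM KPO4, preincubated 10 min with compound; NADPH regeneration started a 60 min RT reaction. Luciferin detected by luminescence, normalized to 57 uM ketoconazole as full inhibition.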

[13] = target: Cytochrome P450 3A4 (Homo sapiens) (UniProt P08684); test: qHTS Assay for Activators of Cytochrome P450 3A4 (AID 885); further: nearly all actives have a fitted effect of over 65% in size
Procedure, shortened: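 Steps: enzyme/substrate mix dispensed; compound added, 10 min RT; NADPH regeneration solution added, 60 min RT; luciferin detection buffer stops reaction; 20 min later luminescence measured.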

[14] = target: Cytochrome P450 2D6 (Homo sapiens) (UniProt P10635); test: qHTS Assay for Inhibitors and Substrates of Cytochrome P450 2D6 (AID 891); further: potency means the concentration at half of the fitted maximal effect; nearly all actives have a fitted effect of over 60% in size
Sequence of Cytochrome P450 2D6 (Homo sapiens) (P10635 whole entry, looked up): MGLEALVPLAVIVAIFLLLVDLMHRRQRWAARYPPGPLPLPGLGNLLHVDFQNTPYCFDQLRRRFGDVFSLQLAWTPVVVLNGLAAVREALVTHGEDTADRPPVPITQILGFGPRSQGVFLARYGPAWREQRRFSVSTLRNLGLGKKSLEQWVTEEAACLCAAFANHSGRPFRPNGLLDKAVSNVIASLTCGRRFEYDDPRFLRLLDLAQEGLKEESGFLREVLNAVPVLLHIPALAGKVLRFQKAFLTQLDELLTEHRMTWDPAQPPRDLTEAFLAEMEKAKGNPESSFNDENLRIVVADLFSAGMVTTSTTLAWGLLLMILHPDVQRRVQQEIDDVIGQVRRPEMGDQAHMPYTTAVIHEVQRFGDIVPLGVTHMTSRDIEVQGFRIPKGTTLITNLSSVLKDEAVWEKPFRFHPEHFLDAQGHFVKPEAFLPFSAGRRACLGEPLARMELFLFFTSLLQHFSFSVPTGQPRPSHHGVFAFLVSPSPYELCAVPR
Procedure, shortened: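 Human CYP2D6 (5 nM) with 30 uM Luciferin-ME EGE (at Km) in 100 mM KPO4, compound preincubated 10 min, then NADPH regeneration system for 60 min at room temperature. Luciferin read by luminescence; normalized to 1.43 uM quinidine.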

[15] = target: Cytochrome P450 2C19 (Homo sapiens) (UniProt P33261); test: qHTS Assay for Inhibitors and Substrates of Cytochrome P450 2C19 (AID 899); further: potency means the concentration at half of the fitted maximal effect; nearly all actives have a fitted effect of over 60% in size
Sequence of Cytochrome P450 2C19 (Homo sapiens) (P33261 whole entry, looked up): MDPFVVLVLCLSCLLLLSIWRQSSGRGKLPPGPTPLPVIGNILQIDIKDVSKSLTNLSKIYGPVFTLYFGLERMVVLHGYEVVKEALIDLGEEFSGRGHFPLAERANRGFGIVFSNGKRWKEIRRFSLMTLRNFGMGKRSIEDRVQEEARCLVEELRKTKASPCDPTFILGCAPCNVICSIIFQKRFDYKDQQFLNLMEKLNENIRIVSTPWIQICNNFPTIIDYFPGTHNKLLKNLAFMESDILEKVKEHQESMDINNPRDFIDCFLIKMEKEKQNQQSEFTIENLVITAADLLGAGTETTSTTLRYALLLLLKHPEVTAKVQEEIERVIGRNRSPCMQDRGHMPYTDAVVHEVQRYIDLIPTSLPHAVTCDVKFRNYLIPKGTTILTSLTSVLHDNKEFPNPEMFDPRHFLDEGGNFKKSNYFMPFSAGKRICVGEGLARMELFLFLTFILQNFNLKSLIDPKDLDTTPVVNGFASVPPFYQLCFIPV
Procedure, shortened: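 Signal comes from luciferase acting on luciferin released by CYP2C19-mediated hydroxylation of Luciferin-H EGE, 10uM (KM). Assay mix: 5nM enzyme, 50mM KPO4; 60 min at 37C with NADPH regeneration. Data normalized against 57uM ketoconazole.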

[16] = target: DNA dC->dU-editing enzyme APOBEC-3G (Homo sapiens) (UniProt Q9HC16); test: qHTS for inhibitors of Vif-A3G interactions: Validation (AID 588379)
Procedure, shortened: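 HeLa cells stably expressing Vif and A3G-eYFP, 700 cells/well, incubated overnight at 37 deg C, then exposed to compound overnight at 37 deg C. Inhibition of Vif-mediated degradation read as increased yellow fluorescence (Ex 488/Em 500-530) by laser-scanning cytometry.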

**Q.** How did the Potency [1] turn out when `COc1ccc(N2C(=O)CSC2c2ccccc2F)c(OC)c1` (stereo unspecified) was run?
**A.** The Potency was “inactive”.

**Q.** And the Potency [2]?
**A.** The Potency was “inactive”.

**Q.** And the Potency [3]?
**A.** Its Potency is “inactive”.

**Q.** What does the source list for `CCc1ccc(NC(=O)/C(C#N)=C/c2cc3ccc(C)cc3nc2N2CCOCC2)cc1`?
**A.** Potency [1]: inactive; activation [4]: 0% [at 17.1 µM, percent relative to cAMP agonist control]; Potency [5]: inactive; activity change, negative = inhibition [6]: -18.1% [at 30.8 µM]

**Q.** How did the Potency [7] turn out when `COc1cc2cc3c4c(cc(OC)c(OC)c4c2cc1OC)CCN3C` was run?
**A.** Its Potency is 0.0794 µM (active).

**Q.** And the Potency [8]?
**A.** The Potency was over 46 µM.

**Q.** And the Potency [9]?
**A.** Its Potency is over 46 µM.

**Q.** What about the Potency [10] of the same molecule?
**A.** The Potency was 0.158 µM (active).

**Q.** And the Potency [11]?
**A.** Its Potency is 0.794 µM (active).

**Q.** And the Potency [12]?
**A.** The Potency was 3.98 µM (active).

**Q.** And the outcome [13]?
**A.** Its outcome is “inactive”.

**Q.** What about the Potency [14] of the same molecule?
**A.** The Potency was 3.98 µM (active).

**Q.** And the Potency [15]?
**A.** The Potency was 0.0501 µM (active).

**Q.** What about the outcome [16] of the same molecule?
**A.** Its outcome is “inactive”.

**Q.** And the Potency [1]?
**A.** Its Potency is “inactive”.

**Q.** And the Potency [2]?
**A.** The Potency was “inactive”.

**Q.** For `Cc1ccc(Nc2cc(C)nc3c(C)ccc([N+](=O)[O-])c23)cc1`, which Potency [1] is on record?
**A.** Its Potency is “inactive”.

**Q.** And the activation [4]?
**A.** Its activation is 6.25% [at 17.1 µM, percent relative to cAMP agonist control].

**Q.** What about the Potency [5] of the same molecule?
**A.** The Potency was “inactive”.

**Q.** What about the activity change, negative = inhibition [6] of the same molecule?
**A.** The activity change, negative = inhibition was 4.53% [at 30.8 µM].

**Q.** `O=C1OC(c2ccccc2)(c2cc(Br)c(O)c(Br)c2)c2ccccc21` (stereo unspecified) was tested. Which Potency [1] did it give?
**A.** The Potency was 84.9 µM (active).

**Q.** What about the Potency [2] of the same molecule?
**A.** Its Potency is “inactive”.

**Q.** What about the Potency [3] of the same molecule?
**A.** The Potency was “inactive”.

**Q.** What does the source list for `COc1ccccc1-c1oc2ccccc2c1-c1ccc2c(c1)OCO2`?
**A.** Potency [1]: inactive; Potency [2]: inactive; Potency [3]: inactive

**Q.** Which Potency [1] does the source give for `Cc1ccc2cccc(OC(=O)c3c(F)cccc3Cl)c2n1` here?
**A.** Its Potency is “inactive”.

**Q.** What about the Potency [4] of the same molecule?
**A.** Its Potency is “inactive”.

**Q.** And the Potency [5]?
**A.** Its Potency is “inactive”.

**Q.** What about the Potency [6] of the same molecule?
**A.** Its Potency is “inactive”.

**Q.** What does the source list for `Cc1ccc(S(=O)(=O)N2[C@@H](c3ccc(C(C)(C)C)cc3)C(C(=O)O)=CC[C@H]2c2cccc(Cl)c2)cc1`?
**A.** Potency [1]: 47.8 µM (active); Potency [2]: inactive; Potency [3]: inactive

**Q.** Which results are given for `CN1CCc2c(sc(NC(=O)CSc3ccccc3)c2-c2nc3ccccc3s2)C1`?
**A.** Potency [1]: inactive; Potency [4]: inactive; Potency [5]: inactive; Potency [6]: inactive

**Q.** How did the Potency [1] turn out when `O=C(O)c1ccccc1NS(=O)(=O)c1ccc(NN=Cc2cccc(Cl)c2)c([N+](=O)[O-])c1` was run?
**A.** The Potency was 75.7 µM (active).

**Q.** What about the Potency [4] of the same molecule?
**A.** The Potency was “inactive”.

**Q.** What about the Potency [5] of the same molecule?
**A.** Its Potency is “inactive”.

**Q.** And the Potency [6]?
**A.** Its Potency is “inactive”.

**Q.** For `COC(=O)C1=CN(C(C)c2ccccc2)C=C(C(=O)OC)C1c1cc(OC)c(OC)c(OC)c1` (stereo unspecified), which Potency [1] is on record?
**A.** The Potency was “inactive”.

**Q.** What about the Potency [4] of the same molecule?
**A.** The Potency was “inactive”.

**Q.** What about the Potency [5] of the same molecule?
**A.** The Potency was 26.9 µM (active).

**Q.** What about the Potency [6] of the same molecule?
**A.** The Potency was “inactive”.

**Q.** For `Cc1cc2nc3c(=O)n(C)c(=O)n(C)c3nc2cc1N=CN(C)C`, which Potency [1] is on record?
**A.** The Potency was “inactive”.

**Q.** What about the Potency [2] of the same molecule?
**A.** Its Potency is 50.1 µM (active).

**Q.** And the Potency [3]?
**A.** The Potency was 44.7 µM (active).

**Q.** Which results are given for `COC(=O)c1cc(C(=O)c2ccc(Cl)cc2)n2c(=O)/c(=C\N(C)C)sc12`?
**A.** Potency [1]: inactive; Potency [4]: 100 µM (active); Potency [5]: inactive

**Q.** For `CN1CCS/C1=C\C=C1/SC(=S)N(CC(=O)O)C1=O`, which Potency [1] is on record?
**A.** Its Potency is “inactive”.

**Q.** What about the Potency [4] of the same molecule?
**A.** Its Potency is 79.4 µM (active).

**Q.** What about the Potency [5] of the same molecule?
**A.** The Potency was “inactive”.

**Q.** What about the Potency [6] of the same molecule?
**A.** The Potency was “inactive”.

**Q.** With `Cn1c(=O)c(C#N)c(-c2ccc(F)cc2)c2cc(C(=O)c3cc(Cl)cc(Cl)c3O)cnc21` as the molecule, how does the Potency [1] read?
**A.** The Potency was “inactive”.

**Q.** What about the Potency [4] of the same molecule?
**A.** Its Potency is “inactive”.

**Q.** Which results are given for `CC(C)(C)C1CCc2c(sc(NC(=O)CCC(=O)O)c2C(=O)Nc2ccccc2C(F)(F)F)C1` (stereo unspecified)?
**A.** Potency [1]: 42.6 µM (active); Potency [4]: inactive; Potency [5]: inactive

**Q.** How did the Potency [1] turn out when `O=C(CSc1nc2ccccc2o1)NCc1ccc2c(c1)OCO2` was run?
**A.** The Potency was “inactive”.

**Q.** What about the Potency [4] of the same molecule?
**A.** The Potency was “inactive”.

**Q.** What does the source list for `COc1ccc(N=Cc2c(O)ccc3ccccc23)cc1`?
**A.** Potency [1]: inactive; activation [4]: 6.9% [at 17.1 µM, percent relative to cAMP agonist control]; Potency [5]: inactive; activity change, negative = inhibition [6]: 17.7% [at 30.8 µM]

**Q.** Which Potency [1] does the source give for `O=C(O)c1cc(Nc2cc(Cl)c3nonc3c2[N+](=O)[O-])ccc1O` here?
**A.** The Potency was 9.53 µM (active).

**Q.** What about the Potency [2] of the same molecule?
**A.** The Potency was “inactive”.

**Q.** What about the Potency [3] of the same molecule?
**A.** Its Potency is “inactive”.

**Q.** Which Potency [1] does the source give for `COc1ccc(-c2noc(CN(C(=O)c3c(-c4ccccc4Cl)noc3C)C(C)C)n2)cc1` here?
**A.** Its Potency is “inactive”.

**Q.** And the Potency [2]?
**A.** The Potency was “inactive”.

**Q.** And the Potency [6]?
**A.** The Potency was “inactive”.

**Q.** And the Potency [3]?
**A.** Its Potency is “inactive”.
